PrP 5UTR inh: inhibition of PrP 5' UTR reporter expression | AID 488862 | inhibition, % (no concentration beside the values) | hit rate 0.35% among 340,000 | cell-based PrP 5' UTR mRNA reporter, plate reader; in the data active = inhibition above about 52%
BJeLR lethal: BJeLR cell viability loss. BJeLR (HRASV12) viability, CellTiter-Glo ATP luminescence, 48 h. inhibition, % (test concentration not listed). hit rate 0.17% among 300,000. AID 1554; in the data active = inhibition above about 50%; inconclusive = no clear call, values can overlap the other calls
SSB-PriA inh: inhibitors of Klebsiella pneumoniae PriA binding to SSB C-terminal tail; inhibition, % at 33 µM; AlphaScreen SSBct-PriA binding, biotinylated peptide; hit rate 0.6% among 430,000; in the data active = inhibition mostly above about 37%, no sharp cut-off; inactive = mostly below about 20%
PrPC TRFRET: cell surface PrPC inhibition, primary TR-FRET screen; P04156; TR-FRET read-out; inhibition, % at 13.8 µM; hit rate 0.43% among 370,000; in the data active = inhibition above about 24%
PfHsp40 yeast: rescue of PfHsp40-mediated yeast toxicity; growth rescue, % at 12.5 µM; S. cerevisiae expressing PfHsp40, growth rescue, ATP luminescence; hit rate 0.68% among 340,000; in the data active = growth rescue above about 28%, passing the limit was not always enough; inconclusive = no clear call, values can overlap the other calls;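 note: yeast W303a lacking pdr1 and pdr3 grown in galactose medium; growth measured after three days at 30 °C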
Yp Topo-I inh: inhibitors of Yersinia pestis topoisomerase I; Y. pestis Topo-I cleavage product accumulation, plate reader; activity, % at 10 µM; hit rate 0.064% among 360,000; AID 504884; in the data active = activity above about 50%, passing the limit was not always enough; inconclusive = no clear call, values can overlap the other calls
PrP UTR cherry: prion 5' UTR mRNA inhibition, cherry-pick retest; shares compounds with PrP 5UTR inh; cell-based prion protein 5' UTR reporter, plate reader; inhibition, % at 2.5 µM; hit rate 48% among 1,100; AID 504592; in the data active = inhibition above about 54%; inconclusive = no clear call, values can overlap the other calls
A number is an active result; – = inactive; ? = inconclusive; · = no result given. Only some compounds are listed: those with a hit (about 1.7% of all), similar ones and a draw of the others.

SMILES | PrP 5UTR inh | BJeLR lethal | SSB-PriA inh | PrPC TRFRET | PfHsp40 yeast | Yp Topo-I inh | PrP UTR cherry
Cc1ccc(C(=O)Sc2cccccc2=O)cc1 | 57 | 104 | – | – | 698 | – | ?
Cc1nn(-c2ccccc2)c2c1CC(=O)Nc1ccccc1-2 | 64 | · | – | – | – | – | 80
Cn1cccc1C(CNC(=O)c1ccc(C(C)(C)C)cc1)N1CCCC1 (stereo not given) | · | · | – | · | · | · | ·
COc1ccc(-c2noc(CCCC(=O)O)n2)cc1 | 56 | – | – | – | – | – | –
Cc1cnc(N)c2c(=O)oc3ccccc3c12 | – | – | – | – | – | – | ·
CCN(CC)c1ccc(-c2nn3c(-c4n[nH]c5c4CCC5)nnc3s2)cc1 | 74 | – | – | – | – | – | 84
C=CCn1c(O)c(C=Nc2c(C)n(C)n(-c3ccccc3)c2=O)c(=O)[nH]c1=O | – | – | – | – | – | – | ·
CC(C)Cc1nc2sc3c(c2c(=O)n1N)CC(C(C)C)OC3 (stereo not given) | – | – | – | – | – | – | ·
COc1cc2c(c(OC)c1OC)-c1ccc(O)c(=O)cc1C(NC(C)=O)CC2 (stereo not given) | 63 | 57 | – | – | – | – | 86
O=C(CCc1ccccc1F)NCC1(O)CCOCC1 | · | · | – | · | · | · | ·
Cc1cc(C(N)=O)c2ccccc2n1 | – | – | – | – | – | – | ·
CC(C(=O)Nc1ccc(F)c(F)c1F)N(C)CC(=O)Nc1ccccc1Br (stereo not given) | – | – | – | – | – | – | ·
NNC(=S)NC1CCCCC1 | 80 | – | – | – | – | – | –
O=C1C(=O)N(CCCN2CCOCC2)C(c2ccc(F)cc2)/C1=C(/O)c1ccccc1 (stereo not given) | – | – | · | – | 62.6 | – | ·
c1ccc(-c2cn3nc4c(nc3n2)CCCC4)cc1 | 67 | – | – | – | – | – | –
Cc1cc([N+](=O)[O-])c2ccccc2[n+]1[O-] | 87 | – | – | · | 127 | – | 98
Cc1ccc(C(=O)Nc2ccc3ccccc3n2)cc1 | – | – | – | – | – | – | ·
CCCCOc1ccc(C(=O)Nc2nnc(-c3ccccc3SC)o2)cc1 | · | · | – | · | · | · | ·
O=C(c1ccccc1Br)N1Cc2cnc(N3CCOCC3)nc2C1 | · | · | – | · | · | · | ·
CC1=C([N+](=O)[O-])C(c2cccc(Br)c2)C2=C(N1)c1ccccc1C2=O (stereo not given) | 54 | – | – | – | – | – | 71
COc1cccc2c1C(=O)c1c(O)c3c(c(O)c1C2=O)CC(O)(C(=O)CO)CC3OC1CC(N(C)C)C(O)C(C)O1 (stereo not given) | 85.6 | · | – | – | 100.1 | – | 95.1
O=C(c1cc2n(n1)C(C(F)(F)F)CC(c1ccco1)N2)N1CCc2ccccc2C1 (stereo not given) | 64 | – | – | – | – | – | –
CCCCCC1CC1C(=O)N/N=C/c1ccc(N(C)C)cc1 (stereo not given) | – | – | · | – | – | – | ·
COc1ccccc1-[n+]1c(C)cc(/C=C2\Sc3ccccc3N2C)cc1C | 70 | 73 | · | – | – | – | –
COCCN1CCCc2ccc(NS(=O)(=O)c3ccc(Cl)cc3)cc21 | · | · | – | · | · | · | ·
SMILES | PrP 5UTR inh | BJeLR lethal | SSB-PriA inh | PrPC TRFRET | PfHsp40 yeast | Yp Topo-I inh | PrP UTR cherry
O=C(Cn1c(=O)oc2ccccc21)NCCn1nc(-c2cccs2)n(C2CC2)c1=O | · | · | – | · | · | · | ·
COCCCn1c(=NC(C)=O)c(C#N)cc2c(=O)n3cccc(C)c3nc21 | · | – | – | – | · | – | ·
COc1ccc(C(=O)N2CCN(c3ncnc4c(-c5ccccc5)nsc34)CC2)cc1 | – | – | – | – | – | – | ·
O=C(NCc1ccccc1Cl)c1ccc[nH]1 | 77 | – | – | – | – | – | –
CC(=NNC(=O)c1ccc(Cl)c(Cl)c1)c1ccccn1 | · | · | – | · | · | · | ·
CN(C)CCNCCCNc1c2ccccc2nc2cccc([N+](=O)[O-])c12 | 95 | · | – | – | – | – | 98
COc1cc(S(=O)(=O)N2CCN(c3cc(C)cc(C)c3)CC2)c(OC)cc1Br | · | · | – | · | · | · | ·
O=C(CCN1C(=O)COc2ccccc21)Nc1ccc(F)cc1 | · | · | – | · | · | · | ·
COc1ccc(-c2ccc(=O)n(Cc3cc(=O)n4ccccc4n3)n2)cc1 | 66.2 | – | – | – | – | – | –
CCOC(=O)C1=CN(Cc2ccco2)S(=O)(=O)N(C)C1c1ccc2ccccc2c1 (stereo not given) | 55 | · | – | – | – | – | –
CCN(CC)c1ccc2nc3ccccc3[n+](CC)c2c1 | – | – | 41.8 | · | – | 130.6 | ·
COC(=O)c1ccc(Cn2cc(/C=C\[N+](=O)[O-])c3ccccc32)o1 | 52 | – | – | – | – | – | –
CCN1C/C(=C\c2cccc([N+](=O)[O-])c2)C(=O)/C(=C/c2cccc([N+](=O)[O-])c2)C1 | 63 | · | – | – | – | – | 61
COc1cccc(OCC(O)CN2CCC(CN3C(=O)c4cccc5cccc(c45)C3=O)CC2)c1 (stereo not given) | – | – | – | – | · | – | ·
Cc1ccc(NC(=O)/C=C/c2ccco2)nc1 | 70 | – | – | – | – | – | 84
O=c1oc2ccccc2c2c1cnc1ccccc12 | 64 | · | – | – | – | – | –
CCN(CC)C(=O)C1CCCN(c2ccc([N+](=O)[O-])cc2[N+](=O)[O-])C1 (stereo not given) | 70 | – | – | – | – | – | –
O=C(NC1CCCCC1)N1CCN(c2ccccc2)CC1 | 67 | – | – | – | – | – | –
CCOc1ccc(NC(=O)c2cc3c(C)nc4ccccc4c3o2)cc1 | 62 | – | – | – | – | – | –
Cc1ccc(C(=O)C[n+]2ccccc2)cc1 | 64 | – | – | – | – | – | –
O=C(Oc1cc2oc(=O)cc(-c3ccccc3)c2cc1Cl)C1CCCCC1 | – | – | – | – | 68.0 | – | ·
COC(=O)C1=C(C)NC2=C(C(=O)c3ccccc32)C1c1cccc(OC)c1 (stereo not given) | – | – | – | – | – | – | ·
COc1cc(-c2nnc(-c3cccnc3)o2)cc(OC)c1OC | – | – | – | – | – | – | ·
Nc1ccc(O)c2c1C(=O)c1ccccc1C2=O | – | – | – | – | – | – | ·
O=C(CSc1ncn[nH]1)Nc1ncc(C(F)(F)F)cc1Cl | 75 | – | – | – | – | – | –
CC1=CC2OC3CC4OC(=O)/C=C/C=C/C(=O)OCCC(C)C(O)C(=O)OCC2(CC1)C4(C)C31CO1 (stereo not given) | · | · | – | · | · | · | ·
c1ccc(-c2nc3ccccc3[nH]2)nc1 | – | – | – | – | – | – | ·
CCOC(=O)N1CCN(c2cc(=O)n(-c3ccc(Cl)cc3)c(=O)[nH]2)CC1 | · | · | – | · | · | · | ·
